Reference: the supplement of paper PMC6522484
± gives the standard deviation of the averaged measurements.

Key:
DLD1 [1] = test: cell viability (CellTiter-Glo) relative to plate median (fraction of plate median); higher = more viable cells; conditions: 5 µM; treatment time 24 h; reporter: 7TFP
How it was run: (§1)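 Each entry is a luminescence signal normalised to the plate median, averaged over independent replicates. The replicate count was two, and the cells were colorectal cancer lines with stable lentiviral TCF/Wnt firefly luciferase reporters exposed to library compounds at a final 5 µM for 24 h. Firefly luciferase and CellTiterGlo were measured on parallel plates.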

HCT116 = test: as above; conditions: 5 µM; treatment time 24 h; reporter: TCF4/Wnt
How it was run: as §1

SW480 [2] = test: as above; conditions: 5 µM; treatment time 24 h; reporter: 7TFP
How it was run: as §1

DLD1 [3] = test: TCF/Wnt firefly luciferase reporter signal relative to plate median (fraction of plate median); higher = higher Wnt reporter signal; conditions: 5 µM; treatment time 24 h; reporter: 7TFP
How it was run: as §1

SW480 [4] = test: as above; conditions: 5 µM; treatment time 24 h; reporter: 7TFP
How it was run: as §1

Row | Structure (SMILES) | cell viability (DLD1 [1]) | cell viability (HCT116) | cell viability (SW480 [2]) | TCF/Wnt firefly luciferase reporter signal (DLD1 [3]) | TCF/Wnt firefly luciferase reporter signal (SW480 [4])
1 | CC[C@H]1C(=O)OC[C@@H]1Cc1cncn1C | 0.942 ± 0.097 | 0.948 ± 0.13 | 1.015 ± 0.0071 | 0.89 ± 0.15 | 0.959 ± 0.019
2 | CC[N+](C)(C)c1cccc(O)c1 | 0.956 ± 0.091 | 0.984 ± 0.013 | 0.908 ± 0.041 | 0.92 ± 0.14 | 0.915 ± 0.044
3 | O=c1ccc2cc(O)c(O)cc2o1 | 1.03 ± 0.19 | 1.13 ± 0.028 | 1.04 ± 0.014 | 0.994 ± 0.066 | 0.893 ± 0.015
4 | CCC(Cc1c(I)cc(I)c(N)c1I)C(=O)O (stereo not given) | 1.08 ± 0.057 | 1.05 ± 0.035 | 1.07 ± 0.028 | 1.035 ± 0.0071 | 1.04 ± 0.035
5 | C[N+](C)(C)CC(=O)O | 0.9965 ± 0.005 | 0.98 ± 0.042 | 0.926 ± 0.036 | 0.906 ± 0.1 | 0.9215 ± 0.0064
6 | CO[C@H]1C=C[C@@]23c4cc5c(cc4CN(C[C@@H]2O)[C@H]3C1)OCO5 | 0.864 ± 0.075 | 0.847 ± 0.069 | 0.862 ± 0.035 | 0.857 ± 0.057 | 0.901 ± 0.18
7 | CCCCCC[C@H]1CC[C@@](O)([C@@](C)(O)C(=O)N[C@@H]2C(=O)N3NCCC[C@@H]3C(=O)N(O)[C@@H](COC)C(=O)NCC(=O)N3NCCC[C@H]3C(=O)N(O)[C@H](C)C(=O)O[C@H]2C)OC1C (stereo not given in full) [Diperamycin] | 1.15 ± 0.099 | 1.23 ± 0.035 | 1.11 ± 0.099 | 1.06 ± 0.11 | 0.926 ± 0.0014
8 | CCC1(c2ccccc2)C(=O)NCNC1=O | 1.02 ± 0.029 | 0.994 ± 0.15 | 1 ± 0.025 | 0.978 ± 0.1 | 1.06 ± 0.028
9 | CC(C)NCC(O)COc1ccc(COCCOC(C)C)cc1 (stereo not given) | 0.948 ± 0.017 | 0.99 ± 0.0057 | 0.933 ± 0.0028 | 1.03 ± 0.042 | 0.964 ± 0.066
10 | CNc1ccccc1C(=O)N1CCc2c([nH]c3ccccc23)C1=O | 1.03 ± 0.043 | 0.996 ± 0.1 | 0.994 ± 0.0085 | 1.14 | 1.09 ± 0.14
11 | COC(=O)[C@]1(C)CCC[C@]2(C)c3ccc(C(C)C)cc3C(=O)CC12 (stereo not given in full) | 1.1 ± 0.13 | 1.03 ± 0.081 | 1.05 ± 0.028 | 1.07 ± 0.25 | 1.07
12 | COc1c(O)cccc1O | 0.99 ± 0.042 | 0.962 ± 0.17 | 1.01 | 1.16 ± 0.05 | 1.06 ± 0.021
13 | COC1=CC(=O)C[C@@H](C)[C@]12Oc1c(Cl)c(OC)cc(OC)c1C2=O | 0.937 ± 0.055 | 1.02 ± 0.057 | 0.865 ± 0.038 | 0.929 ± 0.094 | 0.89 ± 0.17
14 | C=C(C)[C@@H]1C[C@H](O)[C@]2(C(=O)O[C@@H]3O[C@H](CO[C@@H]4O[C@H](CO)[C@@H](O[C@@H]5O[C@@H](C)[C@H](O)[C@@H](O)[C@H]5O)[C@H](O)[C@H]4O)[C@@H](O)[C@H](O)[C@H]3O)CC[C@]3(C)[C@H](C[C@H]4OC(=O)C[C@@H](O)[C@]5(C)[C@@H]4[C@@]3(C)CC[C@H]5C(=C)C)[C@@H]12 [22alpha-hydroxychiisanoside (4)] | 0.87 ± 0.055 | 0.878 ± 0.06 | 0.937 ± 0.033 | 0.803 ± 0.0042 | 0.951 ± 0.029
15 | NCCS | 1.02 ± 0.014 | 1.07 ± 0.12 | 1.035 ± 0.0071 | 1.21 ± 0.021 | 1.16 ± 0.092
16 | NC1=NCCN1CC(=O)O | 0.897 ± 0.036 | 1.03 ± 0.072 | 0.976 ± 0.0014 | 1.06 ± 0.094 | 0.985 ± 0.016
17 | CCn1cc(C(=O)O)c(=O)c2cnc(N3CCCC3)nc21 | 0.983 ± 0.025 | 1 ± 0.029 | 0.955 ± 0.02 | 0.856 ± 0.055 | 0.978 ± 0.046
18 | CN(C)C(=O)C(CCN1CCC(O)(c2ccc(Cl)cc2)CC1)(c1ccccc1)c1ccccc1 | 0.892 ± 0.14 | 0.912 ± 0.033 | 0.983 ± 0.019 | 0.982 ± 0.28 | 0.816 ± 0.16
19 | O=C1NCC(=O)N2CCCC12 (stereo not given) [Cyclo(glycylprolyl)] | 0.941 ± 0.037 | 0.9365 ± 0.005 | 0.959 ± 0.016 | 1.2 ± 0.085 | 0.978 ± 0.073
20 | CC(C)(O)CC[C@@H](O)[C@](C)(O)[C@H]1CC[C@@]2(O)C3=CC(=O)[C@@H]4C[C@@H](O)[C@@H](O)C[C@]4(C)[C@H]3CC[C@]12C | 0.977 ± 0.021 | 1.08 ± 0.042 | 1.01 | 1.1 ± 0.21 | 1.14 ± 0.064
21 | COc1ccc2cc([C@H](C)C(=O)O)ccc2c1 | 1.02 ± 0.039 | 0.981 ± 0.083 | 1.045 ± 0.0071 | 0.969 ± 0.13 | 0.941 ± 0.065
22 | CC1COc2c(N3CCN(C)CC3)c(F)cc3c(=O)c(C(=O)O)cn1c23 (stereo not given) | 0.995 ± 0.05 | 1.04 ± 0.16 | 0.91 ± 0.0099 | 0.93 ± 0.075 | 1.01 ± 0.088
23 | CC(=O)OC[C@@]1(O)C[C@@]23CC[C@@H]4c5ccoc5CC[C@@]4(C)[C@@H]2CC[C@@H]1C3 | 1.02 ± 0.028 | 1.05 ± 0.042 | 1.02 | 1.08 ± 0.16 | 1.16 ± 0.057
24 | COc1cc(OC)c2c(OC)c(-c3ccc4c(c3)OCO4)c(=O)oc2c1 | 1.04 | 1.08 ± 0.05 | 1.01 ± 0.061 | 0.804 ± 0.36 | 0.867 ± 0.34
25 | COc1ccc(-c2cc(=O)c3c(OC(C)=O)cc(OC(C)=O)cc3o2)cc1 | 1.04 ± 0.064 | 1.07 ± 0.13 | 1.17 ± 0.057 | 1.09 | 1.21 ± 0.092
26 | O=C(O)c1cc(O)ccc1O | 0.954 ± 0.0099 | 0.999 ± 0.059 | 1.005 ± 0.0071 | 1.04 ± 0.069 | 1.09
27 | Clc1ccccc1CN1CCc2sccc2C1 | 0.988 ± 0.013 | 1.07 ± 0.05 | 1 ± 0.057 | 0.934 ± 0.036 | 1.01 ± 0.071
28 | COc1ccc(C2CC(=O)c3ccc(OC)cc3O2)cc1 (stereo not given) | 0.994 ± 0.11 | 1.08 ± 0.021 | 1.05 ± 0.05 | 1.05 ± 0.12 | 0.901 ± 0.021
29 | O=c1oc2ccccc2cc1O | 0.992 ± 0.04 | 0.955 ± 0.013 | 1.03 ± 0.021 | 0.765 ± 0.016 | 0.911 ± 0.14
